High-throughput results from PubChem BioAssay.
BoNT A protease = BoNT/A light chain protease inhibitors, primary screen, biochemical, flow cytometry, MLPCN library; actives 0.17% (n = 360,000); AID 588499, 2011; multiplex microsphere protease substrate cleavage; inhibition, % at 10 µM
MazEF act = activators of E. coli MazEF toxin-antitoxin RNase, primary screen, biochemical, fluorescence, uHTS | FAM/BHQ RNA-DNA oligo cleavage fluorescence, 5 h | AID 504720, 2011 | actives 0.32% (n = 350,000) | activation, % at 20 µM; in the data active = activation above about 50%
Target sequence (P0AE70 whole entry, looked up): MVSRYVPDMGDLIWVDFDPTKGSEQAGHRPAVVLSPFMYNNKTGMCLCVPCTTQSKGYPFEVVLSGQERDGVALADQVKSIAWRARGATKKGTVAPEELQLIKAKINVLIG
BoNT F protease = BoNT/F light chain protease inhibitors, primary screen, biochemical, flow cytometry, MLPCN library. actives 0.22% (n = 360,000). Multiplex microsphere protease cleavage assay. inhibition, % at 10 µM. Botulinum neurotoxin type F light chain protease (Clostridium botulinum); in the data active = inhibition above about 35%, passing the limit was not always enough; inconclusive = no clear call, values can overlap the other calls
VHR inh abs = VHR1 phosphatase inhibitors, primary screen, biochemical, absorbance, uHTS | recombinant VHR phosphatase, pNPP absorbance | inhibition, % at 13.3 µM | actives 0.52% (n = 290,000); in the data active = inhibition above about 50%
Target sequence (P51452 whole entry, looked up): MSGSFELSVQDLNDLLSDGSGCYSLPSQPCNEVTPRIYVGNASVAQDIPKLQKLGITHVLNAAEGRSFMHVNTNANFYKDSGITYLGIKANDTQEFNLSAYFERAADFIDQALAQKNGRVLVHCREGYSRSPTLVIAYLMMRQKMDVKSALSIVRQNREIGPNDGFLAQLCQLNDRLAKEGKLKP
Anthrax LF prot = Bacillus anthracis LF protease inhibitors, primary screen, biochemical, multiplex microsphere, MLPCN library. inhibition, % at 10 µM. multiplex microsphere protease cleavage assay. actives 0.12% (n = 360,000). Lethal factor (Bacillus anthracis), P15917
Autofluor counter = compound fluorescence in toxin protease inhibitor counterscreen; AID 624483; actives 3.1% (n = 360,000); compound autofluorescence counterscreen, microsphere flow cytometry; active compounds read high; fluorescence intensity (test concentration not listed); in the data active = fluorescence intensity above about 16000; inconclusive = no clear call, values can overlap the other calls
Numbers stand for hits; . = inactive; ? = inconclusive; / = not tested or not shown. Compounds with a hit are over-represented: about 4.1% of the library has one in this group of screens. Cut-off read from the data, not from the text of the source, unless noted: active = inhibition above about 30%; inconclusive = no clear call, values can overlap the other calls; inactive = below that.

SMILES	BoNT A protease	MazEF act	BoNT F protease	VHR inh abs	Anthrax LF prot	Autofluor counter
CCN1CCN(C(=O)COc2ccc(S(=O)(=O)N3CCOCC3)cc2C)CC1	.	.	.	54	.	.
COCCN(CCOC)Cc1cc(=O)oc2ccccc12	.	/	.	/	.	.
CCCCN(C(=O)c1cc(-c2ccco2)nc2ccccc12)c1c(N)n(CCC)c(=O)[nH]c1=O	.	.	.	/	.	.
COc1cccc(CNC(=O)COC(=O)c2nn(C)c(=O)c3ccccc23)c1	.	.	.	/	.	.
CCOC(=O)c1cnc(-n2nc(C)cc2C)nc1NCCO	.	.	.	.	.	22604
Fc1ccc2c(c1)[C@H]1OCC[C@H]1[C@@H](c1ccco1)N2	.	.	.	.	.	23934
CCCN(CCC)CCCNC(=O)c1ccc(CS(=O)(=O)c2c(Cl)cccc2Cl)o1	.	.	.	54.7	.	.
CC(=O)c1cccc(NC(=O)CCc2nnc3ccc(NCc4ccc5c(c4)OCO5)nn23)c1	.	.	.	57	.	.
CCCc1cc(Nc2cccc(OC)c2)n2ncnc2n1	.	.	.	.	.	23259
Cc1cc(C(=O)CSCCCn2c(=O)[nH]c3ccccc32)c(C)n1C	.	.	.	.	.	.
CCOc1ccc(NC(=S)/C(=C(\[O-])c2ccc(C)c([N+](=O)[O-])c2)[n+]2ccccc2)cc1	.	.	.	.	.	.
Cc1ccc(NC(=O)C(C)N2CCc3ccccc3C2)cc1 (stereo not drawn)	.	.	.	.	.	.
Cc1ccc(C2CC(=O)Nc3cc4c(cc32)OCO4)o1 (stereo not drawn)	.	.	.	.	.	23026
CCOc1ccc(NC(=O)Nc2cc(C)ccc2F)cc1	.	.	.	.	.	16132
CC(C)COC(=O)N(C)C[C@@H]1OCc2cnnn2CCCC(=O)N([C@H](C)CO)C[C@H]1C	.	.	.	/	.	.
COc1ccccc1NS(=O)(=O)c1cccc(C(=O)NCC(c2ccccc2OC)N2CCCC2)c1 (stereo not drawn)	.	.	.	/	.	20056
CCOc1ccc(NC(=O)CN2CCN(CC(=O)Nc3ccc(Cl)c(C(F)(F)F)c3)CC2)cc1	.	.	.	.	.	26476
Cc1ccc2c(Cl)c(C)c(N3CCOCC3)nc2n1	.	.	.	/	.	.
COc1ccc(S(=O)(=O)NC(=O)C2(C)CCN2C(=O)Cc2cc(F)ccc2F)cc1 (stereo not drawn)	.	/	.	/	.	.
COc1ccc(NC(=O)c2cc(-c3ccc(OC)c(OC)c3)on2)cc1OC	.	.	.	.	.	23014
NC(=O)c1cc2ccc(O)cc2oc1=NCc1ccccc1	.	785	.	.	.	.
CCN1CCN(S(=O)(=O)c2ccc(Cl)c(C(=O)N(C)Cc3ccc(C(C)(C)C)cc3)c2)CC1	.	.	.	/	.	.
C#CCSc1nnc(CNS(=O)(=O)c2ccc(Br)cc2)n1C	.	.	.	.	.	.
CC1(C)NC(=O)N(CC(O)COc2ccc(-c3ccc(C#N)cc3)cc2)C1=O (stereo not drawn)	?	.	.	.	.	19940
CN1CCN(C(=O)CCCOc2cc(=O)n(C)c3ccccc23)CC1	.	.	.	.	.	.
SMILES	BoNT A protease	MazEF act	BoNT F protease	VHR inh abs	Anthrax LF prot	Autofluor counter
CCOC(=O)/C=C1/SCC(=O)N1CC(=O)Nc1ccc2c(c1)CCC2	.	.	.	/	.	.
N=c1n(CCN2CCOCC2)c2ccccc2n1Cc1ccccc1Br	.	.	.	.	.	19620
O=C(NCc1cccs1)c1nc2c(nnn2Cc2ccc(F)cc2)c(=O)[nH]1	.	.	.	.	.	16259
COC(=O)c1ccccc1NC(=O)CSc1nnc(C(C)NC(=O)c2ccc(Cl)cc2Cl)n1C (stereo not drawn)	.	.	.	.	.	22829
Cc1ccc(-n2ncc(C(=O)NCC3CCN(C4CCCC4)C3)c2C2CCN(C(=O)OC(C)(C)C)CC2)cc1C (stereo not drawn)	.	.	.	58	.	.
Cc1cc(N2CCN(S(=O)(=O)c3ccc4c(c3)OCCO4)CC2)n2ncnc2n1	.	.	.	.	.	23595
COc1ccc(C(CNC(=O)c2cccc(NC(=O)c3cccs3)c2)N2CCCC2)cc1 (stereo not drawn)	.	.	.	/	.	.
Cn1c(=O)c2cc(S(=O)(=O)NCCC(=O)Nc3ccc(Cl)cc3)ccc2n(C)c1=O	.	.	.	.	.	.
CCOC(=O)C1=CCN(S(=O)(=O)c2ccccc2[N+](=O)[O-])C1c1ccc(C)cc1 (stereo not drawn)	.	/	.	/	.	.
Cc1c(C)c2ccc(OCC(=O)N(C)C3CCS(=O)(=O)C3)c(C)c2oc1=O (stereo not drawn)	.	.	.	.	.	.
COc1cc(C(C)=O)ccc1OCC(O)CNCC1(N2CCCCC2)CCCCC1 (stereo not drawn)	.	.	.	.	.	.
CC(=O)Nc1cccc(NC(=O)CCCC(=O)O)c1	?	.	.	.	.	18707
COc1ccc(C)cc1NC(=O)CN(C)S(=O)(=O)c1cccs1	.	.	.	.	.	.
Cc1cccc(-n2nnnc2SCC(=O)c2cc(C)n(CC3CCCO3)c2C)c1 (stereo not drawn)	.	.	.	.	.	.
COc1ccc(/C=C2\SC(=S)N(CCC(=O)N(CCO)Cc3ccccc3)C2=O)cc1OC	.	.	.	57.3	.	.
CC(NC(=O)COC(=O)c1cc(=O)c2ccccc2o1)c1ccccc1 (stereo not drawn)	.	.	.	/	.	.
COCCNCCCOc1ccc(Cl)cc1Br	.	.	.	.	.	.
COc1ccc(CN(C)CCCn2cnc3c(SC)ncnc32)cc1OC	.	.	.	/	.	.
COC(=O)Cn1c(O)c(N=NC(=O)CNC(=O)COc2cccc(C)c2)c2ccccc21	.	.	.	.	.	.
O=C(Nc1cccc(S(=O)(=O)N2CCCC2)c1)[C@@H]1O[C@H](CO)[C@@H](O)[C@H]1O	.	/	.	/	.	.
CC(=O)c1ccc(N2CCN(S(=O)(=O)c3ccc4c(c3)C(Cl)(Cl)C(=O)N4)CC2)cc1	.	/	.	/	.	.
CN(C)CCCN1C(=O)c2cccc3cccc(c23)C1=O	.	.	.	.	.	.
COc1cc(/C=C2/C(=N)N3OC(C)=CC3=NC2=O)ccc1OCCOc1ccc(C)cc1	.	91	.	.	.	.
O=C1NC[C@@H](CCCCN2C[C@H](Cc3ccc(O)cc3)N(CC3CCCCC3)C(=O)C2=O)N(CCC2CCCCC2)C1=O	.	/	.	/	.	.
CC(=O)Nc1ccccc1C(=O)OCc1ccccc1F	.	.	.	.	.	.
